A340 absorber: compound absorbs light at 340 nm; compound absorbance at 340 nm, fold over control; AID 708; fold change at 10 µM; 65,000 tested, under 10 active;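 active means at 10 µM dose, initial 340 nm absorbance at least 2 fold that of control wells; inactive means change under 2 fold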;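 further: initial absorbance extrapolated from kinetic A340 decline of NADH oxidation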
Autofluor 339: intrinsic fluorescence of library compounds, ex339/em460 – biochemical, MLSMR library, data from DPM-DC assay, artefact control, profiling panel; compound autofluorescence, ex339/em460 nm, NADH buffer; hits give high values; 1 = no-compound wells, NADH background; fluorescence fold increase at 10 µM; actives 5.5% (n = 65,000); AID 709;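 active means at 10 µM, mean starting fluorescence two-fold or more over control wells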;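 further: signal is the first read of a kinetic run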
Spn MK inh: blocks S. pneumoniae mevalonate kinase. purified MK, PK/LDH-coupled NADH absorbance 340 nm. inhibition, % at 10 µM. actives 0.48% (n = 65,000);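 active means ranked among the strongest by inhibition in the single 10 µM screen, a fixed top-ranked set picked for dose follow-up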
PMK inhibit: S. pneumoniae PMK inhibition. inhibition, % at 10 µM. actives 0.49% (n = 65,000). purified PMK, PK/LDH-coupled NADH absorbance 340 nm. AID 539;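 active means top-ranked compounds by inhibition in the single 10 µM screen, taking a fixed number of the strongest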;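 further: 0% = full reaction with DMSO carrier and 100% = background rate without enzyme reaction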
DPM-DC inhibit: S. pneumoniae DPM-DC inhibition; purified DPM-DC, PK/LDH coupled NADH fluorescence; calls only at 10 µM; AID 556; actives 0.49% (n = 65,000);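 active means the 320 compounds with the highest percent inhibition in the single-dose primary screen, excluding strongly autofluorescent ones, cut at about 32% in these data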;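 further: kinetic rate of NADH fluorescence loss reporting ADP formed by the decarboxylase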
NADH coupling: inhibitors of enzymes used to reach an NAD/NADH endpoint. coupled PK/LDH NADH assays, four targets. IC50, µM (titrated, usually from 10 µM), for the others: at the highest dose inhibition. actives 0.02% (n = 65,000). AID 774;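 active means single-dose screening hits from any of four coupled enzyme assays that gave an IC50 when retested across doses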;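 further: the DPM-DC format reads NADH fluorescence rather than 340 nm absorbance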
* hit, by the source's call; i = inactive; x = no result given; + = active, no number; ! = a repeat was not active. Compounds with a hit are over-represented: about 6.5% of the library has one in this group of screens.

SMILES | A340 absorber | Autofluor 339 | Spn MK inh | PMK inhibit | DPM-DC inhibit | NADH coupling
COCCN1C=C(C(=O)OC)C(c2ccc3c(c2)OCO3)C(C(=O)OC)=C1 | 1.1 | 2.1* | 5 | 7 | x | 6%
O=C(NCc1ccco1)c1cnn2c(C(F)(F)F)cc(-c3ccccc3)nc12 | 1 | 1.2 | 0 | 0 | i | 1%
CCCn1c(=N)c(C(=O)NCC2CCCO2)cc2c(=O)n3cccc(C)c3nc21 (stereo not drawn) | 1 | 3.7* | 13 | 20 | x | 17%
CC(=O)Nc1cccc(-c2nnc(SCc3ccccc3C#N)n2C)c1 | 0.98 | 1 | 13 | 1 | i | 5%
O=C(CN1CCOCC1)NCC12CC3CC(CC(C3)C1)C2 | 1 | 1 | 11 | 9 | i | 7%
COC(=O)c1cc(Cl)c(NS(=O)(=O)c2ccccc2)cc1OC | 1 | 1.9 | 0 | 11 | + | 15%
CCCN1C(=O)c2cc(C(=O)O)ccc2C1O (stereo not drawn) | 1 | 1 | 38 | 1 | i | 6%
Cc1ccnc2c(N3C(=O)C4C5C=CC(C5)C4C3=O)cccc12 (stereo not drawn) | 1 | 1.1 | 6 | 0 | i | 2%
CC1CC(C)CN(c2oc(-c3ccccc3Cl)nc2C#N)C1 (stereo not drawn) | 1.1 | 3.2* | 5 | 0 | x | 3%
COc1ccc(CN2CCN(c3cccc(C)c3C)CC2)cc1OC | 1.1 | 1.1 | 51* | 12 | i | 21%
CCn1c(=O)c2cc(C(=O)N3CCOCC3)sc2c2ccccc21 | 1.1 | 2.1* | 6 | 3 | x | 5%
O=C(O)COc1ccc2c(c1)CCCC2 | 1.1 | 1.1 | 0 | 0 | i | 2%
CCc1[nH]nc2c1C(c1ccc(Br)s1)C(C#N)=C(N)O2 (stereo not drawn) | 1 | 1 | 2 | 16 | i | 7%
O=C(C1CCCN1C(=O)c1cccs1)N1CCc2ccccc21 (stereo not drawn) | 1 | 1.1 | 0 | 16 | i | 5%
CN(C)c1ccc(C(c2nnnn2C2CCCCC2)N2CCN(C(=O)c3ccco3)CC2)cc1 (stereo not drawn) | 0.96 | 1.1 | 5 | 5 | i | 3%
COc1cc2[nH]c3c(=O)n(CCN(C(C)C)C(C)C)cnc3c2cc1OC | 1 | 2.5* | 0 | 9 | x | 3%
Cn1c2c(c(=O)n(C)c1=O)C(c1ccccc1OC(F)F)C1=C(CCCC1=O)N2 (stereo not drawn) | 1 | 4* | 4 | 14 | i | 14%
CC(C)c1nc(SCC(=O)NCc2ccccc2)n[nH]1 | 1 | 1.1 | 0 | 14 | i | 5%
COc1ccccc1NC(=O)C1CCCCC1 | 1.1 | 1.1 | 1 | 0 | i | 0%
Cc1ccc2nc(-c3ccccn3)oc2c1 | 1 | 3* | 11 | 17 | i | 16%
CC(=O)N1CCN(c2nc(CC(C)C)c3c(c2C#N)CCC3)CC1 | 1 | 2.3* | 6 | 5 | x | 6%
O=C(c1cncc(Br)c1)N1CCN(c2ccc(N3CCOCC3)nn2)CC1 | 1 | 2.1* | 10 | 11 | x | 11%
Cc1ccc2nc3c(cc(C(=O)NCC4CCCO4)n3C)c(=O)n2c1 (stereo not drawn) | 1 | 3* | 0 | 8 | x | 1%
COc1ccc2c(c1OC)C(=O)OC2C1c2c(cc3c(c2OC)OCO3)CCN1C (stereo not drawn) | 1 | 1.1 | 9 | 26*! | i | 1%
CCCCc1cc(=O)oc2cc(OCc3nn[nH]n3)c(Cl)cc12 | 1.1 | 2.5* | 3 | 12 | i | 7%
SMILES | A340 absorber | Autofluor 339 | Spn MK inh | PMK inhibit | DPM-DC inhibit | NADH coupling
COC(=O)c1[nH]c2ccc(C)cc2c1NC(=O)CCN1CCN(C2CCCCC2)CC1 | 1.1 | 2.9* | 3 | 2 | i | 6%
Cc1ccc(C)c(S(=O)(=O)Nc2ccccc2C(=O)Nc2cc(C)on2)c1 | 1.1 | 2.2* | 6 | 0 | x | 3%
O=C(Cn1c(C(=O)N2CCN(C3CCCC3)CC2)cc2sccc21)c1ccccc1 | 0.95 | 0.94 | 6 | 8 | i | 6%
CCc1ccc2[nH]c(=O)c(CN(Cc3ccccc3)Cc3nnnn3Cc3ccco3)cc2c1 | 1 | 1.2 | 9 | 3 | i | 4%
Cc1cc(NCCN2CCOCC2)n2nc(C)c(-c3ccc(Cl)cc3)c2n1 | 1.1 | 2.4* | 0 | 14 | i | 8%
CCOC(=O)C1=C(N)OC2=C(C(=O)CCC2)C1c1ccccc1OCC (stereo not drawn) | 1 | 1.1 | 6 | 13 | i | 13%

Bioassay records: PubChem, SRMLSC
